Bioassay records: PubChem BioAssay, National Center for Advancing Translational Sciences (NCATS)
KinaseGlo FLuc – blocks Kinase-Glo luciferase, a counter-screen artifact | Potency, µM (top dose mostly 38.3 µM), for inactives: top-dose activity change, negative = inhibition, actives largely listed as inhibitors | AID 1379 | Q27757 | actives 0.28% (n = 200,000) | Kinase-Glo luciferase, ATP luminescence, 8 min; note: nearly all actives have a fitted effect of over 60% in size
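Recombinant Kinase-Glo luciferase, 10 uM ATP (linear range), luciferin; imidazole pH 7.2 / KCl / MgCl2 / Tween / BSA buffer; 8 min RT; luminescence.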
RORg inh – blocks mouse ROR gamma transcriptional activity | AID 2551 | actives 5.4% (n = 310,000) | Drosophila S2 Gal4-RORgamma UAS-luciferase reporter, 20 h | Potency, µM (highest dose often 53.6 µM), without a hit: at the highest dose activity change, negative = inhibition, most hits filed as inhibitors; note: nearly all actives have a fitted effect of over 60% in size
Target sequence (P51450 whole entry, looked up, the tested form may be a part): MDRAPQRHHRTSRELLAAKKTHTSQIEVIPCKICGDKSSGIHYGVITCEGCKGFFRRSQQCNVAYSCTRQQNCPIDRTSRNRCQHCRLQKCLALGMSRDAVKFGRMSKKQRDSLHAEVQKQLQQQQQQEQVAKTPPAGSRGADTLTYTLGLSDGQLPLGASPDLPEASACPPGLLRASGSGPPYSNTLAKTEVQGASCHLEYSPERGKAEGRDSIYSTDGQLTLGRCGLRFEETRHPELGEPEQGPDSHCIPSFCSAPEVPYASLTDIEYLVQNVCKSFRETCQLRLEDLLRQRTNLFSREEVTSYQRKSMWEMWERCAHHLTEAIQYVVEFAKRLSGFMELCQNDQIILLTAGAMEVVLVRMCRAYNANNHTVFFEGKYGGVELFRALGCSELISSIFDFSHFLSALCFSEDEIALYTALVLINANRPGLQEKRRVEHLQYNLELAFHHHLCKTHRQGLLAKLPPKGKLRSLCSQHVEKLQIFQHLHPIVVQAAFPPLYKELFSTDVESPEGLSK
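Using a luciferase readout, inhibitors were identified by reduced reporter activity in Drosophila cells coexpressing a copper-inducible Gal4–ROR gamma fusion and UAS-driven Photinus luciferase, incubated 20 hr after 700 uM copper sulfate.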
Gal4-VP16 FLuc – inhibits Gal4-VP16 luciferase reporter, ROR gamma counter-screen. Drosophila S2 Gal4-VP16 UAS-luciferase, luminescence, 20 h. Potency, µM (highest dose often 53.6 µM), inactives show at the highest dose activity, negative = inhibition, actives largely listed as inhibitors. actives 3.5% (n = 310,000);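 note: Gal4-VP16 expression switched on by copper sulfate through the metallothionein promoter; nearly all actives have a fitted effect of over 50% in size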
Active calls of the source: *; ? = inconclusive; . = no result given; [ ] = dose if it differs, or a comment. Hits are enriched below; roughly 6.2% of the tested compounds scored in any of these assays. Calls come from the whole dose curve; as a rule, active = well fitted curve in the direction sought with a large enough effect; inconclusive = small, poorly fitted or top-dose-only effect, or another doubt; inactive = no such curve, though single readings can be large; an effect the other way counts as inactive or inconclusive. % is set by controls: 0 for no effect and ±100 for the full control effect; potency is the fitted concentration of half-maximal effect.

SMILES | KinaseGlo FLuc | RORg inh | Gal4-VP16 FLuc
CCn1ccnc1CN(C)Cc1cn(-c2ccc(C)cc2)nc1-c1cccc(C)c1 | -1% | 1.6µM* | 10µM*
O=C(Nc1nnc(-c2ccc(F)cc2)s1)Nc1ccccc1F | . | 4% | -14%
COc1cc(/C=N/NC(=O)c2ccc(CSc3nc4ccccc4[nH]3)cc2)ccc1O | -1% | 8% | -1%
O=C(Nc1ccccc1C(F)(F)F)C1CCN(C(=O)Cc2ccccc2)CC1 | . | -18% | 4%
COc1ccc2o/c(=N\O)c(C(=O)Nc3ccccc3OC)cc2c1 | -5% | 2.8µM* | ?
CCOc1ccc(NC(=O)N2CCC(NC(=O)C(Cc3cccc(F)c3)NC(C)=O)CC2)cc1 (stereo unspecified) | . | -3% | -24%
C/C(=N\Nc1nc2c(s1)CCCC2)c1ccc(Cl)cc1 | 0% | 1.3µM* | 11µM*
CCOc1ccc(C2C=C(c3ccccc3)Nc3ncnn32)cc1 (stereo unspecified) | -4% | -26% | 7%
COc1cc2c(cc1NC(=O)COC(=O)C1CC(=O)N(Cc3ccco3)C1)oc1ccccc12 (stereo unspecified) | -1% | 8.9µM* | 7.9µM*
CCN(CC)S(=O)(=O)c1ccc(C(=O)/C=C/c2ccc(-c3ccc([N+](=O)[O-])cc3)o2)cc1 | . | -29% | 6%
Cc1cc(C)nc(/N=C2\NC(=O)CC(C(=O)O)N2c2ccc(C)c(C)c2)n1 (stereo unspecified) | 5% | -9% | -7%
COc1ccc(CCNc2ccncn2)cc1OC | -3% | 5% | -22%
Oc1ccc(NCc2ccccc2OCc2ccccc2F)cc1 | 9% | 13µM* | 16µM*
COc1ccc(N2CCN(C(=O)c3ccc(N4C(=O)NC5CC4(C)Oc4ccccc45)cc3)CC2)cc1 (stereo unspecified) | -7% | ? | -10%
COC(=O)[C@@]1(Cc2ccc(OC)cc2)[C@@H]2C(=CC(=O)[C@H]2CC(=O)C(=O)N(C)C)CN1C(=O)c1ccccc1 | 12% | ? | ?
CO[C@]12C[C@@H](COC(=O)c3cncc(Br)c3)CN(C)[C@@H]1Cc1cn(C)c3cccc2c13 | -1% | -1% | -9%
Oc1ccc(CN2CCN(Cc3ccccc3)CC2)c2cccnc12 | 8% | 5% | -1%
COc1ccc2cc1Oc1ccc(cc1)CC1c3c(cc4c(c3Oc3cc5c(cc3OC)CCN(C)C5C2)OCO4)CCN1C (stereo unspecified) | -3% | -19% | 1%
CC(=O)Nc1cccc(Oc2ccc(-c3noc(C)n3)cc2)c1 | 3% | ? | -20%
CCNC(=S)NNC(=O)CSc1nc2ccccc2n1C | . | 0.22µM* | 0.71µM*
CCCCCCC=O | . | -19% | -9%
COc1ccccc1C(C#N)N1N=C(C)CC1c1ccccc1 (stereo unspecified) | . | -31% | 4%
CCN1C(=O)N[C@@H](c2ccccc2)C1=O | 2%[17.1 µM] | 6%[2.98 µM] | 1%[17 µM]
C/C(=N\Nc1nc(C)cc(-c2ccccc2)n1)c1ccc(F)cc1 | . | 3.2µM* | 7.1µM*
COc1ccc(C)cc1NC(=O)n1ncc2c(C)cccc21 | . | 5% | -18%
SMILES | KinaseGlo FLuc | RORg inh | Gal4-VP16 FLuc
O=C(Nc1nnc(-c2ccccc2Cl)o1)c1cccnc1 | -6% | 0.89µM* | 1.3µM*
Cc1cnc(C(=O)Nc2nnc(C3CC3)s2)cn1 | 5% | 8.9µM* | -24%
O=C1CN(C(=O)CSc2nc3cc(Cl)ccc3c(=O)n2Cc2ccccc2)c2ccccc2N1 | 2% | ? | 13µM*
CCNC(=S)N1CCN=C1Nc1nc(C)cc(C)n1 | 0% | 18µM* | 9%
O=C(N/N=C/c1cc(Br)ccc1O)c1ccncc1 | . | 6.3µM* | ?
Cc1nc(C)c(C(=O)N/N=C/c2c[nH]c3ccccc23)s1 | 15% | -10% | -2%
O=C(O)c1ccc2c(c1)C(=O)N([C@H](Cc1ccc(Cl)cc1)C(=O)O)C2=O | . | -22% | 2%
CCOC(=O)/C(=C\c1ccccc1)C(=O)c1cc(C(C)=O)c(Nc2ccccc2)s1 | -2% | 7.1µM* | ?
Cc1ccc(/C=N/NC(=O)c2cccc(S(=O)(=O)Nc3ccccc3Cl)c2)s1 | . | 7.1µM* | 5µM*
CCCCOC(=O)c1ccc(NC(C)=O)cc1 | 5% | 2% | 14%
O=C(NCCc1nc2ccccc2[nH]1)c1ccc(Br)o1 | . | -12% | -15%
COC(=O)[C@H]1CC=C[C@H]2CCN(Cc3ccc(Cl)c(Cl)c3)C(=O)[C@@H]12 | 0%[39.9 µM] | ? | 1%
O=C(CC(=O)c1c(F)cccc1Cl)c1ccccc1O | . | 20µM* | 11µM*
C/C(=N\NC(N)=O)c1ccc(-n2ccnc2)cc1 | 0% | 36% | -8%
COC(=O)c1cc(NC(=O)c2ccc(OC)cc2)c(=O)oc1C | -9% | 13% | -21%
O=C(NNC(=O)C(Cl)Cl)c1cnn(-c2ccccc2)c1C(F)(F)F | . | -18% | 1%
COc1cc(OC)cc(C(=O)Nc2ccc(-n3cnnn3)c(C)c2)c1 | 14µM* | ? | -5%
Cc1ccc(NC(=S)NC(=O)c2ccccc2)cc1NC(=S)NC(=O)c1ccccc1 | . | 1.4µM* | 7.1µM*
Oc1ccc(/C=N/NC(=S)NC2CC3CCC2C3)cc1 (stereo unspecified) | . | 2.5µM* | 11µM*
O=C(c1ccc2oc(CCc3ccccc3)nc2c1)N1CCC(O)CC1 | . | -17% | -1%
Cc1cccc(C2c3[nH]c4ccccc4c3CCN2C(=O)c2cc(CC(C)C)[nH]c(=O)n2)n1 (stereo unspecified) | -3% | 13µM* | ?
CCOC(=O)Cc1csc(NC(=S)NC(=O)c2ccccc2Br)n1 | -2% | 5.6µM* | 4µM*
COc1ccc(/C=N/Nc2ncc(-c3ccccc3)cn2)c(OC)c1 | -1% | ? | ?
O=C(Oc1ccc(N2C(=O)C3C4CCC(C4)C3C2=O)cc1)c1ccco1 (stereo unspecified) | . | -24% | -4%
CCOc1ncccc1C(=O)OCC(=O)Nc1cccc(S(N)(=O)=O)c1 | -2% | -6% | -5%
SMILES | KinaseGlo FLuc | RORg inh | Gal4-VP16 FLuc
CC(C)c1nc(=S)c2ccccc2[nH]1 | 1% | 5.6µM* | 10µM*
Cc1cc(C(=O)NN)c2cc(Br)ccc2n1 | 8% | 2% | -10%
Cn1c(-c2ccc(N)cc2)nc2ccccc21 | . | -38% | -3%
O=C(NC(=S)Nc1ccc(F)c([N+](=O)[O-])c1)c1ccccc1F | 1% | ? | -1%
Cc1ccc(-n2[nH]c(C)c(C=Nc3ccc(S(=O)(=O)Nc4nccs4)cc3)c2=O)cc1 | ? | 19%[10 µM] | 10%
Cc1ccc(NC(=O)COc2ccccc2[N+](=O)[O-])nc1 | ? | 6.3µM* | ?
Cc1cn(C2CC3OCC(NC(=O)C(Cc4ccccc4)NC(=O)OC(C)(C)C)C3O2)c(=O)[nH]c1=O (stereo unspecified) | . | -8% | -8%
CCOc1ccccc1NC(=O)C(=O)CC(=O)c1cccc(OC)c1 | . | 3.5µM* | 7.9µM*
CCc1nc(NCCO)c(C#N)c2c1CSC(C)(C)C2 | . | -1% | -21%
Cn1cccc1C(=O)N1CCN(c2cccc(C(F)(F)F)c2)CC1 | 0% | 7% | -10%
O=C(CCCN1C(=O)/C(=C/c2cccs2)SC1=S)NNC(=O)c1ccccc1O | 1% | -34%[10 µM] | ?
CCCCCCCCn1c2c(c(=N)c3ccccc31)CCC2 | -2% | 0% | -7%
